An excerpt weighted towards active compounds, which were near 2.5% of everything screened.
ASK1 inh: inhibitors of human ASK1 kinase | Q99683 | AlphaScreen MKK6 phosphorylation by ASK1, luminescence | inhibition, % at 7.44 µM | 0.99% of 22,000 active | AID 1159602; in the data active means inhibition above about 35%
ULK1 primary: blocks human autophagy kinase ULK1 | O75385 | AlphaScreen Atg13 phosphorylation by ULK1, luminescence | inhibition, % at 5.96 µM | 1.9% of 30,000 active | AID 1259251; in the data active means inhibition above about 43%
TruHits interf: counter-screen for ASK1 inhibitors: AlphaScreen optical interference. AID 1159604. IC50, µM. AlphaScreen TruHits beads, signal interference counterscreen. shares compounds with ASK1 inh. 20% of 220 active;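 active means IC50 of 10 µM or lower in the counterscreen; inactive means IC50 above 10 µM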;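 further: loss of AlphaScreen light from TruHits beads alone with no ASK1 enzyme present; potency of signal reduction so a low IC50 flags an assay artifact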
Hits are given with their value; ! = a repeat was not active.

Screening Cc1cc(Nc2ccc(N3CCOCC3)cc2)nc(Nc2cccc(N(C)C)c2)n1 returned ASK1 inh 41, ULK1 primary inactive and TruHits interf inactive.
For CC(=O)c1cccc(-c2ncc(C)c(Nc3ccc(N4CCOCC4)cc3)n2)c1 the results were ASK1 inh inactive and ULK1 primary inactive.
Screening COc1cccc(OCC(=O)Nc2ccc(-c3ccnc(N)n3)cc2NC(C)=O)c1 returned ASK1 inh inactive and ULK1 primary inactive.
Screening COc1cc2nc(Nc3ccc(-n4ccnc4)cc3)nc(Nc3ccc(NC(C)=O)cc3)c2cc1OC returned ASK1 inh inactive and ULK1 primary inactive.
`CC(C)n1cnc2c(NCc3ccccc3)nc(Nc3ccc(N4CCOCC4)cc3)nc21` gave ASK1 inh inactive and ULK1 primary inactive.
NC(=O)c1cc2ccccc2cc1Nc1ccnc(Nc2ccc(N3CCOCC3)cc2)c1 was read as ASK1 inh 36, ULK1 primary inactive and TruHits interf inactive.
Screening O=C(NCc1ccccc1)c1cnc(Nc2ccncc2)s1 returned ASK1 inh inactive and ULK1 primary inactive.
For COc1ccc(-c2nc3ncnc(Nc4cc(OC)c(OC)c(OC)c4)c3[nH]2)cn1 the results were ASK1 inh 45, ULK1 primary inactive and TruHits interf inactive.
CN(C)c1cccc(Nc2nccc(NCCOc3ccccc3)n2)c1 was read as ASK1 inh 43, ULK1 primary inactive and TruHits interf inactive.
For COc1cc(Nc2nc(N3CCN(c4ccccn4)CC3)nc3c2ncn3Cc2ccc(C(F)(F)F)cc2)cc(OC)c1OC the results were ASK1 inh inactive and ULK1 primary inactive.
Screening COc1ccc(C(=O)NC2CCCCC2)cc1[N+](=O)[O-] returned ULK1 primary inactive.
Cc1ncn(-c2ccc(Nc3nccc(-c4cc(F)cc(-c5cnoc5)c4)n3)cc2)n1 was read as ASK1 inh inactive and ULK1 primary inactive.
c1ccc(CN2CCC(Nc3nc(Nc4ccc(N5CCOCC5)cc4)nc4c3ncn4C3CCCCC3)CC2)cc1 was read as ASK1 inh 50, ULK1 primary inactive and TruHits interf 8.1.
Cc1cnc(Nc2ccccc2)nc1NCCOc1ccccc1 was read as ASK1 inh inactive and ULK1 primary inactive.
c1ccc(OCCNc2nc(Nc3ccc(N4CCOCC4)cc3)nc3c2ncn3C2CCCCC2)cc1 was read as ASK1 inh 48, ULK1 primary inactive and TruHits interf 7.
`Cc1cnc(-c2ccc(C(N)=O)cc2)nc1Nc1ccc(N2CCOCC2)cc1` gave ASK1 inh 36.2, ULK1 primary inactive and TruHits interf inactive.
For CCCNC(=O)c1ccnc(-c2cccc(N)c2)c1 the results were ASK1 inh inactive and ULK1 primary inactive.
For COc1cc2nc(Nc3ccc(N4CCOCC4)cc3)nc(Nc3ccc4c(c3)OCO4)c2cc1OC the results were ASK1 inh 54, ULK1 primary inactive and TruHits interf 4.8.
Cn1cc(-c2cccc3cnc(NC4CCN(C(=O)N5CCCC5)C4)nc23)cn1 (configuration not stated) was read as ASK1 inh inactive and ULK1 primary inactive.
For COc1cc2nc(Nc3cccc(N(C)C)c3)nc(NCc3cccc(C(F)(F)F)c3)c2cc1OC the results were ASK1 inh 38, ULK1 primary inactive and TruHits interf inactive.
CN(C)c1cccc(Nc2nccc(Nc3ccc4c(c3)OCO4)n2)c1 was read as ASK1 inh 36, ULK1 primary inactive and TruHits interf inactive.
COc1cc(NC(=O)c2cccc(-n3cc(NC(=O)Nc4c(C)cccc4Cl)cn3)c2)cc(OC)c1OC was read as ASK1 inh 40.4, ULK1 primary inactive and TruHits interf inactive.
Screening CN(C)CCNC(=O)c1ccccc1Nc1ccnc(Nc2ccc(N3CCOCC3)cc2)c1 returned ASK1 inh inactive and ULK1 primary inactive.
For CC(C)n1cnc2c(NCC3CCCO3)nc(-c3ccccc3)nc21 (configuration not stated) the results were ASK1 inh inactive and ULK1 primary inactive.
`CN(C)c1cccc(Nc2ccc(-n3cc(CC(=O)Nc4ccccc4)c4ccccc43)nn2)c1` gave ASK1 inh inactive and ULK1 primary inactive.
`Cc1cnc(-c2csc3ccccc23)nc1Nc1ccc(N2CCOCC2)cc1` gave ASK1 inh 42, ULK1 primary inactive and TruHits interf inactive.
For COc1cc(Nc2ccnc(Nc3cccc(N(C)C)c3)n2)cc(OC)c1OC the results were ASK1 inh 39, ULK1 primary inactive and TruHits interf 6.9.
CC(C)n1cnc2c(Nc3ccc(N4CCOCC4)cc3)nc(Nc3ccc(-n4ccnc4)cc3)nc21 was read as ASK1 inh 36.0, ULK1 primary 67.3 and TruHits interf inactive.
`Fc1ccc(-c2c(-c3ccnc(Nc4ccc(N5CCOCC5)cc4)c3)noc2NCc2ccccc2)cc1` gave ASK1 inh 37, ULK1 primary inactive and TruHits interf inactive.
Screening COc1cc2nc(Nc3ccccc3)nc(Nc3ccc(N4CCOCC4)cc3)c2cc1OC returned ASK1 inh 48.0, ULK1 primary inactive and TruHits interf 9.53.
`COc1ccc(Cl)cc1NC(=O)c1sc2nc(-c3ccc(F)cc3)cn2c1C` gave ULK1 primary inactive.
For COc1cc(Nc2nc(Nc3ccccc3)nc3c2ncn3C(C)C)cc(OC)c1OC the results were ASK1 inh inactive and ULK1 primary inactive.
`O=C(Cn1c(CO)cnc1SCc1ccccc1Cl)NC1CC1` gave ULK1 primary inactive.
Screening COc1ccc(-c2cc(N)ncn2)cc1 returned ASK1 inh inactive and ULK1 primary inactive.
COc1cc2nc(Nc3nc4ccccc4n3C)nc(Nc3cc(OC)c(OC)c(OC)c3)c2cc1OC was read as ASK1 inh inactive and ULK1 primary inactive.
`COc1cc(NC(=O)c2ccnc(-c3ccc(N4CCN(C)CC4)cc3)c2)cc(OC)c1OC` gave ASK1 inh inactive and ULK1 primary inactive.
`Cc1ncn(-c2ccc(Nc3ncc4cccc(-c5cnc6ccccc6c5)c4n3)cc2)n1` gave ASK1 inh inactive and ULK1 primary inactive.
`COc1ccc(-c2cccc(=O)n2Cc2ccc(F)cc2F)cc1` gave ULK1 primary inactive.
For CCN(CC)c1cc(-c2ccccc2)nc(-c2cccnc2)n1 the results were ULK1 primary inactive.
Cc1cc(NCc2cccc(C(F)(F)F)c2)nc(Nc2ccc(N3CCOCC3)cc2)n1 was read as ASK1 inh 40!, ULK1 primary inactive and TruHits interf 4.6.
Cc1cc(Nc2ccccc2)nc(NC2CCC(O)CC2)n1 (configuration not stated) was read as ASK1 inh inactive and ULK1 primary inactive.
